Most compounds without a hit are left out; they make up all but 22% or so of the library.
CYP2C9 inhib: blocks human cytochrome P450 2C9; AID 777; P11712; actives 20% (n = 96,000); inhibition, % at 5 µM; CYP2C9 Supersomes, luciferin-H conversion, luminescence;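 active = blocking of liver enzyme CYP2C9 beyond about 50% at 5 µM, limit read from the data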
Target sequence (P11712 whole entry, looked up): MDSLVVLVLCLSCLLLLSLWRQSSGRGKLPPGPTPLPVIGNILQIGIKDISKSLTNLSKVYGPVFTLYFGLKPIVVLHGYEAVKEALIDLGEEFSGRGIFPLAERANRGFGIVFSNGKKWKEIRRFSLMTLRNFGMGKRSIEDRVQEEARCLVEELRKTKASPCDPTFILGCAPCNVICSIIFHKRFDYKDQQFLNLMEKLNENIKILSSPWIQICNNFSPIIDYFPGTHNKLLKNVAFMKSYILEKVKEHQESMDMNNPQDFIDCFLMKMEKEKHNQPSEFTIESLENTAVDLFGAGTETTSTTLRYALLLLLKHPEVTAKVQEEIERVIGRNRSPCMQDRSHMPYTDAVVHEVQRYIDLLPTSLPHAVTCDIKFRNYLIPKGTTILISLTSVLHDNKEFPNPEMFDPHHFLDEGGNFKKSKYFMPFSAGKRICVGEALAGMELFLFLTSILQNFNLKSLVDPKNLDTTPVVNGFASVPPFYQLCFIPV
CYP2C19 act: increases human CYP2C19 enzyme activity | P33261 | recombinant CYP2C19, luciferin-H EGE luminescence; stronger effect = higher value; 0 = fully inhibited enzyme, 1 = untreated enzyme | activation factor at 5 µM | 96,000 tested, under 10 active;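 active = activation factor of at least 2 at 5 µM in the primary screen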;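 also: 0 = wells with 2.5 mM tranylcypromine and 1 = vehicle-only wells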
CYP2C9 activ: increases human cytochrome P450 2C9 activity; recombinant CYP2C9, luciferin-H conversion, luminescence; stronger effect = higher value; factor 1 = untreated enzyme, 0 = blocked; activation factor at 5 µM; actives 1.4% (n = 96,000); AID 1024;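 active = activation factor of 2 or more for CYP2C9 at a 5 µM dose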;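 also: 0 = sulfaphenazole-blocked wells and 1 = vehicle-only wells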
CYP2C19 inhib: inhibitors of human CYP2C19 | inhibition, % at 5 µM | CYP2C19 Supersomes, luciferin-H EGE luminescence, 30 min | P33261 | AID 778 | actives 21% (n = 96,000);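 active = CYP2C19 inhibition above a set limit at 5 µM in the primary screen, cut at about 50% in these data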;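 also: plate controls were negative control wells for no effect and 2.5 mM tranylcypromine positive control for full effect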
Measles CPE: protection of cells from measles virus | Measles virus-infected cells, CPE protection, absorbance | protection (pct of control), % at 4 µM | actives 1.5% (n = 140,000); in the data active = protection mostly above about 24%, no sharp cut-off; inactive = mostly below about 26%
* = called active by the depositor; nt = not tested or not shown.

SMILES	CYP2C9 inhib	CYP2C19 act	CYP2C9 activ	CYP2C19 inhib	Measles CPE
CCCc1[nH][nH]c(=O)c1C(c1ccc(Cl)cc1)C(C#N)C#N (configuration not stated)	nt	nt	nt	nt	0
Cc1oc(-c2ccccc2)nc1C(=O)OCC(=O)NC(=O)NCC(C)C	51*	0.8	0.5	25	14
Cc1nnc(-c2ccco2)c2cn(-c3cccc(Br)c3)nc12	nt	nt	nt	nt	16
Cn1nc(C(F)(F)F)c(C#N)c1N1CCN(c2ccc(F)cc2)CC1	82*	0.2	0.2	78*	14
CCN(CC)S(=O)(=O)c1cccc(C(=O)OCC(=O)c2ccc3c(c2)NC(=O)CO3)c1	31	0.6	0.7	43	19
COc1ccc2c(c1)Sc1ccccc1N2CCN(C)C	25	0.4	0.7	57*	12
O=C(COc1ccc(C(F)(F)F)cc1[N+](=O)[O-])Nc1cccc(C(F)(F)F)c1	nt	nt	nt	nt	50*
CCn1c(CC(=O)Nc2ccc(Cl)c(Cl)c2)nnc1SCc1ccc(C)cc1	nt	nt	nt	nt	4
Cc1nn(-c2ccccc2)c(C)c1/C=C/C(=O)OC(C)C(=O)Nc1ncc(Cl)cc1Cl (configuration not stated)	nt	nt	nt	nt	11
O=C1c2ccccc2C(=O)N1Cc1nc2ccccc2o1	-16	0.4	1.2	64*	10
CCOc1ccc(C(=O)NCCc2ccccc2)cc1	42	0.6	0.6	43	2
O=C1C2C3CC(C(Br)C3Br)C2C(=O)N1c1ccccn1 (configuration not stated)	9	0.4	0.9	62*	23
Cc1noc(C)c1S(=O)(=O)N(CC(=O)N1CCCCCC1)c1ccc(C(C)C)cc1	77*	0.3	0.2	72*	32
CCCn1nc2cc(C(=O)NCc3ccc(OC(F)(F)F)cc3)ccc2c1OCC	63*	0.6	0.4	45	10
COC(=O)c1c(NC(=O)c2ccc(S(=O)(=O)N3CCOCC3)cc2)sc2c1CCN(C)C2	nt	nt	nt	nt	15
CC1Oc2ccccc2N(CC(=O)NCCc2ccccc2)C1=O (configuration not stated)	26	0.1	0.7	94*	3
CCc1nnc(NC(=O)CN2C(=O)CCC2=O)s1	nt	nt	nt	nt	15
Cc1c(/C=C/C(=O)c2ccccc2)cnn1C	11	0.7	0.9	28	3
O=C(c1cccn2c(=O)c3cc(Cl)ccc3nc12)N1CCN(Cc2ccc3c(c2)OCO3)CC1	97*	0.1	0	88*	26
S=c1[nH]ncn1/N=C/c1ccc(N2CCOCC2)cc1	4	0.8	1	24	16
N#Cc1ccc2ccn(CC(=O)NCc3ccccc3)c2c1	59*	0.1	0.4	87*	8
COc1ccc(NC(=O)C2CCCN(S(=O)(=O)c3ccc(C)cc3)C2)cc1OC (configuration not stated)	nt	nt	nt	nt	2
NC(=O)C1(N2CCCCC2)CCN(c2ccc3nnc(-c4ccccc4)n3n2)CC1	68*	0.2	0.3	78*	10
O=P(CCCCCCCCCP(=O)(c1ccccc1)c1ccccc1)(c1ccccc1)c1ccccc1	99*	0.2	0	80*	8
Cc1cc2ncn(C(=O)c3c(-c4ccccc4)noc3C)c2cc1C	58*	0.6	0.4	40	27
SMILES	CYP2C9 inhib	CYP2C19 act	CYP2C9 activ	CYP2C19 inhib	Measles CPE
Cc1nc2ncnn2c(C)c1CCC(=O)NCCCN1CCN(c2cccc(Cl)c2)CC1	5	1	1	2	1
c1ccc(N2CCN(c3ccccc3)C2c2ccncc2)cc1	90*	0.1	0.1	87*	23
O=C(O)c1cccc(-c2nnn(Cc3ccccc3)n2)c1	nt	nt	nt	nt	2
CC(=O)Nc1ccc(S(=O)(=O)N2CCc3ccccc3C2)cc1	-58	0.3	1.6	65*	6
CCCC(=O)N1CCN(c2nc(CC(C)C)c3c(c2C#N)CCC3)CC1	89*	0.1	0.1	89*	23
N#CCC(CNc1ncc(C(F)(F)F)cc1Cl)OC(=O)c1ccc(Cl)cc1 (configuration not stated)	-9	0.2	1.1	84*	22
O=C1C2Sc3[nH]c(=O)sc3C(c3ccccc3)C2C(=O)N1c1ccc(Cl)cc1 (configuration not stated)	52*	0.3	0.5	67*	3
Cc1ccc(C)c(N2CCN(C(=O)C(Cc3ccccc3)n3cccc3)CC2)c1 (configuration not stated)	24	0	0.8	97*	6
O=c1[nH]c(=O)n(Cc2ccco2)c2c1C(C(F)(F)F)(C(F)(F)F)N=C(C1CCCCC1)N2	3	0.9	1	10	13
Cc1ccc2c(c1)N(CC(=O)NC1CCC(C)CC1)C(=O)CO2 (configuration not stated)	-6	0.4	1.1	62*	3
CCOC(NC(=O)c1ccccc1)C(NC(=O)c1ccccc1)OCC (configuration not stated)	16	0.5	0.8	53*	11
